From PubChem BioAssay
SENP8 block-1 – SENP8 protease inhibitors, primary screen, biochemical, luminescence; Sentrin-specific protease 8 (Homo sapiens), Q96LD8; purified SENP8, Z-RLRGG-aminoluciferin cleavage; inhibition, % at 10 µM; actives 1.2% (n = 330,000); AID 2540, 2010; in the data active = inhibition above about 50%
Target sequence (Q96LD8 whole entry, looked up): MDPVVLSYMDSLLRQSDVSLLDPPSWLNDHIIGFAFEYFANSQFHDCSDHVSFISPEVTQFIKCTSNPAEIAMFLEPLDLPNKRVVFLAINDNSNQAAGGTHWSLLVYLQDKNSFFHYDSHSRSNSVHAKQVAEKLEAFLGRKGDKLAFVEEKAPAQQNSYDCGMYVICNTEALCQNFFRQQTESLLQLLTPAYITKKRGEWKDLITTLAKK
SENP6 block – SENP6 protease inhibitors, primary screen, biochemical, luminescence, uHTS | inhibition, % at 10 µM | Recombinant SENP6 catalytic domain, aminoluciferin luminescence | AID 2599, 2010 | Sentrin-specific protease 6 (Homo sapiens), Q9GZR1 | actives 1.8% (n = 330,000);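 active = inhibition above about 50% at the single tested dose, limit read from the data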;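 note: plate controls were DMSO wells with enzyme for no effect and DMSO wells lacking enzyme for full effect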
TRAIL sens C8 – viability loss with TRAIL in NB7+C8 cells, primary screen, TRAIL sensitizer project, cell-based, ATPlite luminescence; inhibition (viability loss, TRAIL sensitization), % at 10 µM; actives 1% (n = 360,000);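 active = compounds causing at least 50% loss of cell viability in the single-dose screen, relative to plate controls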
PPC-1+TRAIL kill – compounds killing PPC-1 cancer cells with TRAIL present, primary screen, TRAIL potentiator project, ATPLite luminescence, uHTS. PPC-1 cells + TRAIL, ATPLite viability luminescence. cell killing (% activity), % at 4 µM or 5 µM. actives 0.41% (n = 220,000);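 active = cell killing above 50% in the first pass at 4 µM, then a duplicate retest at 5 µM averaging 50% or more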;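 note: plate controls were cells with TRAIL plus DMSO for no effect and medium-only wells lacking cells for full effect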
SENP7 block – SENP7 protease inhibitors, primary screen, biochemical, luminescence, uHTS; Sentrin-specific protease 7 (Homo sapiens), Q9BQF6; recombinant SENP7, Z-RLRGG-aminoluciferin luminescence, 40 min; inhibition, % at 5 µM; actives 1.5% (n = 330,000);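 active = inhibition above about 50% at the single test dose, limit read from the data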;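 note: plate controls were DMSO with enzyme for no effect and no enzyme buffer wells for full effect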
Target sequence (Q9BQF6 706-1050 limits assumed): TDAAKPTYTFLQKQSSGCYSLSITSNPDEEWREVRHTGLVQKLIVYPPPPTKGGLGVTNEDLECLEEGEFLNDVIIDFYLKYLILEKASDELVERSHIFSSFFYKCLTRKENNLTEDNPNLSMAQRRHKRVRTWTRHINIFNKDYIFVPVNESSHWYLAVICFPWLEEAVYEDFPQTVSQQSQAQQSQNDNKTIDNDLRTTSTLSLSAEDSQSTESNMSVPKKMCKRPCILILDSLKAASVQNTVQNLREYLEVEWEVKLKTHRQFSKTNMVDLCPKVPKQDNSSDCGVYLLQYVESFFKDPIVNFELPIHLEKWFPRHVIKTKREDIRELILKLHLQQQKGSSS
SENP8 block-2 – human SENP8 protease inhibitors, primary screen, biochemical, fluorescence, Nedd8 protein substrate, uHTS | recombinant SENP8 | Sentrin-specific protease 8 (Homo sapiens), Q96LD8 | inhibition, % at 20 µM | AID 602440, 2012 | actives 0.64% (n = 360,000); in the data active = inhibition mostly above about 40%, no sharp cut-off; inactive = mostly below about 27%
SENP8 conf – SENP8 protease inhibitors, retest, confirmation, biochemical, luminescence, single concentration | shares compounds with SENP7 block | Recombinant SENP8, Z-RLRGG-aminoluciferin luminescence, 60 min | actives 40% (n = 6,200) | inhibition, % at 12.5 µM;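 active = mean inhibition across replicates above about 50%, limit read from the data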
SENP6 conf – SENP6 protease inhibitors, confirmation, biochemical, luminescence, single concentration | inhibition, % at 12.5 µM | actives 58% (n = 6,200) | shares compounds with SENP7 block | recombinant SENP6, Z-RLRGG-aminoluciferin luminescence
SENP7 confirm – SENP7 protease inhibitors, retest, confirmation, biochemical, luminescence, single concentration; shares compounds with SENP7 block; recombinant SENP7, Z-RLRGG-aminoluciferin luminescence, 40 min; inhibition, % at 12.5 µM; actives 69% (n = 6,200)
Casp3 SENP sel – caspase-3 protease inhibitors, confirmation, selectivity assay for SENP inhibitor project, biochemical, single concentration. shares compounds with SENP7 block. purified caspase-3, Z-DEVD-aminoluciferin luminescence, 60 min. inhibition, % at 12.5 µM. actives 60% (n = 6,200);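 active = mean inhibition above about 50%, limit read from the data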;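 note: plate controls were enzyme with DMSO for no effect and wells without caspase-3 for full effect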
Target sequence (P42574 28-227 limits assumed): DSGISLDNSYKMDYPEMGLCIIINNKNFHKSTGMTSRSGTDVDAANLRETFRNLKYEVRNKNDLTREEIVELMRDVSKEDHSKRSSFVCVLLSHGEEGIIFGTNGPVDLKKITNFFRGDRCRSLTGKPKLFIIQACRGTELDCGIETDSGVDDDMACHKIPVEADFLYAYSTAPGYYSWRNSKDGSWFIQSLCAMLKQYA
Luc interf – luminescence interference (SENP counter-screen); inhibition, % at 12.5 µM; Pre-incubated SENP8/Z-RLRGG-aminoluciferin, luciferase luminescence interference; shares compounds with SENP7 block; actives 39% (n = 6,200);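 active = mean inhibition above about 50% when retested at one dose, limit read from the data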;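 note: plate controls were DMSO wells with completed reaction for no effect and substrate without enzyme for full effect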
Starred values were filed as active, the others as inactive; i = inactive; nt = no result shown. This is a sample that favours compounds with a hit; in the whole collection about 3% have one here.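 Rule for the calls, unless noted: active = mean inhibition above about 50% in the one-dose retest (limit read from the data); inactive = the rest.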

SMILES | SENP8 block-1 | SENP6 block | TRAIL sens C8 | PPC-1+TRAIL kill | SENP7 block | SENP8 block-2 | SENP8 conf | SENP6 conf | SENP7 confirm | Casp3 SENP sel | Luc interf
COC(=O)c1c(-c2cccnc2)csc1NC(=O)c1ccc2c(c1)OCO2 | 72.8* | 72.3* | 32.6 | nt | 95.5* | -464.6 | 11.5 | 21.2 | 20.7 | 36.2 | 0.1
COc1ccccc1NC(=O)Nc1cccc(C(=O)O)c1 | 30.1 | 60.4* | 1.4 | -3.7 | 44.1 | -4.7 | 55.7* | 51.8* | 80.4* | 77.1* | 63.0*
CN(C)CCCNc1cc(O)c2ncccc2c1 | 48.0 | 73.7* | 45.2 | nt | 44.3 | -12.4 | 19.0 | 62.1* | 24.7 | 89.7* | -7.4
O=C(N/N=C/c1cccc([N+](=O)[O-])c1)c1cc(-c2ccccc2)nc2ccccc12 | 3.3 | 1.9 | 21.1 | 23.9 | 7.1 | 5.0 | nt | nt | nt | nt | nt
O=C(N/N=C/c1ccccc1)c1cccc2ccccc12 | -0.7 | -11.2 | 3.2 | nt | 2.8 | 11.6 | nt | nt | nt | nt | nt
O=c1oc(-c2cccs2)nc2sc3c(c12)CCCCC3 | 38.8 | 55.3* | 8.6 | -7.5 | 5.0 | 8.7 | 14.9 | 9.1 | 2.0 | 24.0 | 5.9
c1ccc2c(c1)oc1c(Nc3ccc4c(c3)OCCO4)ncnc12 | 84.7* | 92.5* | 16.4 | -2.6 | 91.9* | -96.6 | 21.6 | 79.2* | 90.0* | 59.9* | 23.0
CC(=O)Nc1ccc(NC(=O)CSc2nnc(NC(=O)c3cccc(F)c3)s2)cc1 | 67.7* | 76.7* | 52.9* | nt | 51.6* | -72.9 | 61.6* | 70.1* | 91.1* | 81.5* | 18.7
N#Cc1c(/N=C/c2cc3ccccc3s2)sc2c1CCC2 | -17.3 | -24.2 | -17.0 | -10.2 | -14.2 | 10.3 | nt | nt | nt | nt | nt
COc1cccc(NC(=O)Nc2nc(SC)ns2)c1 | 81.7* | 90.4* | 2.2 | nt | 77.2* | 20.4 | 75.9* | 77.2* | 95.8* | 76.5* | 86.5*
O=C(Oc1ccc(-c2nnco2)cc1)C1CCN(C(=O)c2ccc(F)cc2)CC1 | -0.7 | -9.7 | -2.8 | nt | -2.1 | -2.7 | nt | nt | nt | nt | nt
CCC1(c2ccc(F)cc2)NC(=O)N(CC(=O)NCC(=O)Nc2cccc(C)c2C)C1=O (stereo not drawn) | -8.5 | -6.4 | -1.7 | nt | -9.0 | 2.7 | nt | nt | nt | nt | nt
Cc1ccc(C(=O)Nc2ccc3c(c2)OCO3)o1 | 1.5 | 50.5* | 18.6 | 27.6 | 32.2 | 17.3 | 26.2 | 20.7 | 66.6* | 77.0* | 52.3*
Oc1ccc(-c2nc3ncccn3c2Nc2ccc3c(c2)OCO3)cc1 | 16.9 | 86.0* | -12.1 | 46.1 | 93.2* | 13.2 | 9.1 | 7.8 | -6.7 | -2.6 | 5.7
C/C(=N\NC(=O)c1cccnc1)c1ccc(C)c([N+](=O)[O-])c1 | 2.6 | -19.9 | 0.5 | 1.2 | 1.0 | 6.3 | nt | nt | nt | nt | nt
OC1(C#CCN2CCCC2)CCCCC1 | -4.0 | 5.8 | -2.1 | nt | 1.7 | 14.8 | nt | nt | nt | nt | nt
Cc1ccc(C(=O)/C=C/Nc2ccccn2)cc1 | 93.4* | 95.1* | 81.7* | nt | 97.3* | -219.5 | 94.1* | 97.6* | 101.8* | 96.5* | 62.4*
COc1cc(C(=O)N(c2ccc(C)c(C)c2)C2C=CS(=O)(=O)C2)cc(OC)c1OC (stereo not drawn) | 0.2 | -8.3 | 1.2 | -5.0 | 4.6 | 8.1 | nt | nt | nt | nt | nt
CC(C)c1ccc(NC(=O)Cc2ccc(NC3=NC4CS(=O)(=O)CC4S3)cc2)cc1 (stereo not drawn) | 9.8 | 7.2 | 18.7 | nt | -0.6 | 5.9 | nt | nt | nt | nt | nt
COCc1cc(=O)[nH]c(N2CCN(Cc3ccc4c(c3)OCO4)CC2)n1 | -6.0 | -13.4 | 1.9 | nt | -1.7 | 12.4 | nt | nt | nt | nt | nt
O/N=C1/CCc2cccc3cccc1c23 | 0.1 | 1.2 | -4.0 | 8.1 | -1.0 | 4.4 | nt | nt | nt | nt | nt
O=C1CN(S(=O)(=O)c2cc(Br)ccc2Br)CCN1 | -9.0 | -10.7 | 0.2 | nt | -5.9 | 9.6 | nt | nt | nt | nt | nt
O=C1/C(=C\c2ccc(O)cc2)SC(=S)N1Cc1ccccc1 | 78.5* | 72.3* | -2.4 | nt | 7.9 | 1.5 | 59.6* | 81.9* | 83.8* | 20.4 | 35.9
c1csc(-c2csc(-c3cccs3)n2)c1 | 20.0 | -16.4 | 3.4 | 14.0 | 54.6* | -141.7 | 42.4 | 59.7* | 82.3* | 34.3 | 44.1
COCCCNC1=C(Cl)C(=O)c2ccccc2C1=O | 6.4 | 31.5 | 11.8 | 6.7 | 16.7 | 37.4 | nt | nt | nt | nt | nt
SMILES | SENP8 block-1 | SENP6 block | TRAIL sens C8 | PPC-1+TRAIL kill | SENP7 block | SENP8 block-2 | SENP8 conf | SENP6 conf | SENP7 confirm | Casp3 SENP sel | Luc interf
O=C(Nc1ccc2c(c1)CCC2)c1ccccc1 | 82.0* | 84.3* | 40.9 | 30.0 | 88.0* | 4.2 | 90.0* | 88.8* | 98.1* | 87.8* | 86.9*
CCCC[n+]1ccc(-c2nc3ccc([N+](=O)[O-])cc3[nH]2)cc1 | -8.6 | -30.5 | 2.6 | 22.6 | -14.9 | -120.5 | nt | nt | nt | nt | nt
O=C(N/N=C/c1ccsc1)c1ccccn1 | 20.6 | 30.4 | 18.9 | -0.3 | 24.1 | 12.1 | nt | nt | nt | nt | nt
Cc1ccc(/C=N/c2sc3c(c2C#N)CCCCC3)o1 | 87.3* | 97.0* | -0.6 | -19.3 | 0.1 | 23.0 | 94.3* | 95.3* | 99.7* | 68.6* | 77.3*
O=C(NC1(O)C(=O)c2ccccc2C1=O)c1ccc(C(F)(F)F)cc1 | 67.3* | 73.8* | 1.0 | 6.2 | 79.9* | 81.0* | 79.2* | 90.6* | 83.5* | 7.9 | 5.5
COc1cccc(NC(=S)NC(=O)Cc2ccccc2)c1 | -10.7 | -32.4 | -10.0 | nt | 4.5 | 9.3 | nt | nt | nt | nt | nt
CCCCn1nnnc1C(c1cccc2ccccc12)N1CCN(C/C=C/c2ccccc2)CC1 (stereo not drawn) | nt | nt | 3.7 | nt | nt | 22.9 | nt | nt | nt | nt | nt
